# Reference: PubChem BioAssay (Tox21)
# Several values for one entry are separate records, joined by “and”; a condition that tells them apart may be missing. Identical values can stand only once. Results filed as inconclusive are left out. A call without a number means that no potency is given here. Where a structure was tested more than once in an assay, its records may differ in their call. Activity calls are given as the source filed them. Unless noted, the call rests on the fitted dose curve; in most records, active means well fitted curve in the direction sought with a large enough effect in the repeat runs; inconclusive means weak or mixed curves; inactive means no such curve, though single readings can be large; an effect the other way counts as inactive or inconclusive.
# Key:
# [1] = qHTS assay to identify small molecule antagonists of the thyroid receptor (TR) signaling pathway - cell viability counter screen (AID 743064); further: nearly all actives have a fitted effect of over 50% in size; further: potency means the concentration at half of the fitted maximal effect
# Method in brief: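 In rat pituitary GH3.TRE-Luc reporter cells co-exposed to compound and 1 nM T3 for 23.5 h, cytotoxicity was assessed with CellTiter-Fluor in the same wells, read by fluorescence.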
# [2] = qHTS assay to identify small molecule antagonists of the thyroid receptor (TR) signaling pathway (AID 743065); further: nearly all actives have a fitted effect of over 55% in size; further: potency means the concentration at half of the fitted maximal effect
# Method in brief: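 GH3.TRE-Luc rat pituitary cells carrying two TR response elements driving luciferase were plated for 4 h, given compound plus 1 nM T3 (final), and incubated 23.5 h at 37 C. ONE-Glo luminescence measured reporter inhibition; CellTiter-Fluor fluorescence tracked cytotoxicity.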
# [3] = test system: thyroid hormone receptor (rat, GH3 cells); experiment: qHTS assay to identify small molecule agonists of the thyroid receptor (TR) signaling pathway (AID 743066; calls by dose curve)
# [4] = molecular target: Estrogen receptor (Homo sapiens) (UniProt P03372); experiment: qHTS assay to identify small molecule antagonists of the estrogen receptor alpha (ER-alpha) signaling pathway (AID 743069; active means well fitted curve in the direction sought with a large enough effect in the signal ratio in the repeat runs, not every such curve was filed as active; the % refers to the signal ratio)
# Method in brief: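 A 17beta-estradiol challenge was applied right after compound transfer to ER-alpha-UAS-bla HEK293 cells previously kept in charcoal-stripped serum. Plates stood 18 hr at 37C and 5% CO2; fluorescence was read following 2 hr FRET substrate loading at room temperature.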
# [5] = qHTS assay to identify small molecule antagonists of the estrogen receptor alpha (ER-alpha) signaling pathway - cell viability counter screen (AID 743074; calls by dose curve;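 further: HEK293 cells carrying ER-alpha-UAS-bla reporter stimulated with 17beta-estradiol; nearly all actives have a fitted effect of over 45% in size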)
# [6] = molecular target: Estrogen receptor (Homo sapiens) (UniProt P03372); experiment: qHTS assay to identify small molecule agonists of the estrogen receptor alpha (ER-alpha) signaling pathway (AID 743075; calls by dose curve;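 further: HEK293 GripTite cells with ER-alpha and UAS-driven beta-lactamase reporter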; further: potency means the concentration at half of the fitted maximal effect)
# [7] = molecular target: Estrogen receptor (Homo sapiens) (UniProt P03372); experiment: qHTS assay to identify small molecule agonists of the estrogen receptor alpha (ER-alpha) signaling pathway using the BG1 cell line (AID 743079); further: nearly all actives have a fitted effect of over 20% in size; further: potency means the concentration at half of the fitted maximal effect
# [8] = qHTS assay to identify small molecule antagonists of the estrogen receptor alpha (ER-alpha) signaling pathway using the BG1 cell line (AID 743080; calls by dose curve;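 further: BG1 cells stimulated with 17beta-estradiol alongside compound; nearly all actives have a fitted effect of over 25% in size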; further: potency means the concentration at half of the fitted maximal effect)
# Method in brief: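 Luciferase inhibition measured with ONE-Glo after 30 min at RT in BG1Luc4E2 cells given test compounds and 17beta-estradiol for 21.5 h at 37 C; CellTiter-Fluor viability read in the same wells beforehand.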
# [9] = qHTS assay to identify small molecule antagonists of the estrogen receptor alpha (ER-alpha) signaling pathway using the BG1 cell line - cell viability counter screen (AID 743081);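 further: compound given together with 17beta-estradiol as the ER stimulus; nearly all actives have a fitted effect of over 45% in size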; further: potency means the concentration at half of the fitted maximal effect
# Aromatase (Homo sapiens) = Aromatase (Homo sapiens) (UniProt P11511); experiment: qHTS assay to identify aromatase inhibitors (AID 743083); further: nearly all actives have a fitted effect of over 55% in size; further: potency means the concentration at half of the fitted maximal effect
# Aromatase (Homo sapiens), sequence (P11511 whole entry, looked up): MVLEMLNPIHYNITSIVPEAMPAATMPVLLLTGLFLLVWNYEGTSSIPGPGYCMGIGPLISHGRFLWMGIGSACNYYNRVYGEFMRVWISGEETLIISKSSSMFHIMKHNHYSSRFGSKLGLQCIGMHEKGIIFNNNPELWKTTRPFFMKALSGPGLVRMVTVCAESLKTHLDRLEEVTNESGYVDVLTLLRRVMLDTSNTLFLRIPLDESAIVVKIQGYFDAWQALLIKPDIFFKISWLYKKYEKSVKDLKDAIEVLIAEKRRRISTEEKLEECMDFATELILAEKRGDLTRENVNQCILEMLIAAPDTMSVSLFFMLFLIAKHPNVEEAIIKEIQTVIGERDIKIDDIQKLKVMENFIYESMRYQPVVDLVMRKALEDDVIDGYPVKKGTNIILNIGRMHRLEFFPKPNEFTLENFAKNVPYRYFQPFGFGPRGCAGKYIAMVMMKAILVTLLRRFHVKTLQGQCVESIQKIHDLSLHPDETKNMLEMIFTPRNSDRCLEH
# Estrogen receptor (Homo sapiens), sequence (P03372 whole entry, looked up): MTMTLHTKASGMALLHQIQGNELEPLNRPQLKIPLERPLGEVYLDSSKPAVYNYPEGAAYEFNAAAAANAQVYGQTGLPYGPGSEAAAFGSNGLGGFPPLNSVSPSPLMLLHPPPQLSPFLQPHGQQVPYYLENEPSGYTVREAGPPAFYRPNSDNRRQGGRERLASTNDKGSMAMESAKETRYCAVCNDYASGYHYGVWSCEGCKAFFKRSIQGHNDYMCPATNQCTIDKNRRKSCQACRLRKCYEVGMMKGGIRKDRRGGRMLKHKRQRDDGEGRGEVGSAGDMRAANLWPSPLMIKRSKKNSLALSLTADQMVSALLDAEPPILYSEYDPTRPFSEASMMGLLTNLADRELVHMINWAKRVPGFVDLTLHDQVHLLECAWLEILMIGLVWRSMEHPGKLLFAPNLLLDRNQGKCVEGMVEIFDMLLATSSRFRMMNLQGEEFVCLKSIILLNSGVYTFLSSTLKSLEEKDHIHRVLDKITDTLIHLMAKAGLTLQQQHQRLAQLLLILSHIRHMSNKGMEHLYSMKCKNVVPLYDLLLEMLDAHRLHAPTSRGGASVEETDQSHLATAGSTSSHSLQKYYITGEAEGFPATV
Structure (SMILES),Potency [1],Potency [2],outcome [3],Potency [4],outcome [5],Potency [6],Potency [7],Potency [8],Potency [9],Potency (Aromatase (Homo sapiens))
CC(C)Cc1ccc(C(C)C(=O)O)cc1 (stereo unspecified),inactive,inactive,inactive,inactive,inactive,inactive,inactive and 68.6 µM (active),inactive,inactive,inactive
Oc1cccc(O)c1,inactive,inactive,inactive,inactive,inactive,inactive,inactive,inactive,inactive,inactive
CC1=NN(c2ccccc2)C(=O)C1,inactive,inactive,inactive,inactive,inactive,inactive,inactive,inactive,inactive,inactive
COCCOCCOC,inactive,inactive,inactive,inactive,inactive,inactive,inactive,inactive,inactive,inactive
CCCCOCCOCCOC(C)=O,inactive,inactive,inactive,inactive,inactive,inactive,inactive,inactive,inactive,inactive
C=C(C)C(N)=O,inactive,inactive,inactive,inactive,inactive,inactive,inactive,inactive,inactive,inactive
Cc1cccc(Nc2cc(Cl)nc(SCC(=O)O)n2)c1C,inactive,inactive,inactive,inactive,inactive,inactive,inactive,inactive,inactive,inactive
CC(=O)OC/C=C(C)/C=C/C=C(C)/C=C/C1=C(C)CCCC1(C)C,inactive,inactive,inactive,inactive,inactive,inactive and 33.8 µM [activator] (active),inactive,inactive,inactive,inactive
C[C@]12C=CC(=O)C=C1CC[C@@H]1[C@@H]2C(=O)C[C@@]2(C)[C@H]1CC[C@]2(O)C(=O)CO,inactive,inactive,inactive,inactive,inactive,inactive,inactive and 54.5 µM (active),inactive,inactive,inactive
COC(=O)c1ccc(O)cc1,inactive,inactive,inactive,inactive,inactive,inactive,inactive,inactive,inactive,inactive
CCN1CCCC1=O,inactive,inactive,inactive,inactive,inactive,inactive,inactive,inactive,inactive,inactive
CN(C)Cc1cc(CN(C)C)c(O)c(CN(C)C)c1,inactive,inactive,inactive,inactive,inactive,inactive,inactive,inactive,inactive,inactive
OC[C@@H](O)[C@@H](O)[C@H](O)[C@H](O)CO,inactive,inactive,inactive,inactive,inactive,inactive,inactive,inactive,inactive,inactive
CCn1cc(C(=O)O)c(=O)c2ccc(C)nc21,inactive,inactive,inactive,inactive,inactive,inactive,inactive,inactive,inactive,inactive
Cc1cccc(C)c1O,inactive,inactive,inactive,inactive,inactive,inactive,inactive,inactive,inactive,inactive
NC(=O)OCC(COC(N)=O)c1ccccc1,inactive,inactive,inactive,inactive,inactive,inactive,inactive,inactive,inactive,inactive
COc1cc(O)c(C(=O)c2ccccc2)cc1S(=O)(=O)O,inactive,inactive,inactive,inactive,inactive,inactive,inactive,inactive,inactive,inactive
CC(C)(C)NCC(O)c1ccc(O)c(CO)c1 (stereo unspecified),inactive,inactive,inactive,inactive,inactive,inactive,inactive,inactive,inactive,inactive
O=C(O)CN(CC(=O)O)CC(=O)O,inactive,inactive,inactive,inactive,inactive,inactive,inactive,inactive,inactive,inactive

Structure (SMILES),Potency [1],Potency [2],outcome [3],Potency [4],outcome [5],Potency [6],Potency [7],Potency [8],Potency [9],Potency (Aromatase (Homo sapiens))
OCCCc1ccccc1,inactive,inactive,inactive,inactive,inactive,inactive,inactive,inactive,inactive,inactive
Cc1cnc(NC(=O)C2=C(O)c3ccccc3S(=O)(=O)N2C)s1,inactive,inactive,inactive,inactive,inactive,inactive,inactive and 21.1 µM (active),inactive,inactive,inactive
NC(=O)N/N=C/c1ccc([N+](=O)[O-])o1,inactive,inactive,inactive,inactive,inactive,inactive,inactive,inactive,inactive and 54.5 µM (active),inactive and 62.9 µM (active)
O=C(O)CCCCC1CCSS1 (stereo unspecified),inactive,inactive,inactive,inactive,inactive,inactive,inactive,inactive,inactive,inactive
NC(=O)N1c2ccccc2C=Cc2ccccc21,inactive,inactive,inactive,inactive,inactive,inactive,inactive,inactive,inactive,inactive
CCCCCCCCCCCCCCCCCC(=O)OCC(O)CO (stereo unspecified),inactive,inactive,inactive,inactive,inactive,inactive,inactive,inactive,inactive,inactive
N[C@@H](Cc1c[nH]c2ccc(O)cc12)C(=O)O,inactive,inactive,inactive,inactive,inactive,inactive,inactive,inactive,inactive,inactive
COc1ccccc1O,inactive,inactive,inactive,inactive,inactive,inactive,inactive,inactive,inactive,inactive
COCC(C)N (stereo unspecified),inactive,inactive,inactive,inactive,inactive,inactive,inactive,inactive,inactive,inactive
CCCCCCCCOc1ccc(C(=O)c2ccccc2)c(O)c1,inactive,inactive,inactive,inactive,inactive,inactive,inactive,12.3 µM (active) and 12.2 µM (active),inactive,inactive
CCOC(=O)C(C)(C)Oc1ccc(Cl)cc1,inactive,inactive,inactive,inactive,inactive,inactive,26.6 µM (active) and inactive,inactive,inactive,inactive
c1ccc2[nH]c(-c3cscn3)nc2c1,inactive,inactive,inactive,inactive,inactive,inactive,16.8 µM (active) and 24.5 µM (active) and 9.69 µM (active),–,inactive,inactive
Cc1ccc(O)c(-n2nc3ccccc3n2)c1,inactive,inactive,inactive,inactive,inactive,inactive and 11 µM [activator] (active),5.96 µM (active) and 17.1 µM (active) and 3.86 µM (active),–,inactive,inactive
C=CCOC(=O)CC(C)C,inactive,inactive,inactive,inactive,inactive,inactive,inactive,inactive,inactive,inactive
O=C(OCc1ccccc1)c1ccccc1,inactive,inactive,inactive,–,inactive,–,–,–,inactive,inactive
C#C[C@]1(O)CC[C@H]2[C@@H]3CCC4=CC(=O)CC[C@@H]4[C@H]3CC[C@@]21CC,inactive,27.3 µM (active),inactive,–,inactive,–,422 nM (active) and 38.6 nM (active) and 386 nM (active),inactive,inactive,inactive
C1CNCCN1,inactive,inactive,inactive,inactive,inactive,inactive,inactive and 68 µM (active),inactive,inactive,inactive
CC(C)(C)CC(C)(C)c1ccc(O)c(-n2nc3ccccc3n2)c1,26.6 µM (active) and 30.6 µM (active),21.1 µM (active) and 62 µM (active) and 27.3 µM (active),inactive,inactive,inactive,inactive,inactive,inactive and 61.1 µM (active),inactive,inactive
COc1cc(C=O)ccc1O,inactive,inactive,inactive,–,inactive,inactive,inactive,inactive,inactive,inactive
